In all, about 3,200 compounds went through this assay and about 75 (2%) showed an effect of 50% or more. This is one part of a sample in which strong results are shown more often than they occur.
What follows are compounds tested on T1, S. aureus MSSA476. Conditions: relative growth, OD600, TSB; 25 µM; inhibitor.
T1 construct: MSSA476
Design: species or system S. aureus MSSA476 (TSB) or V. cholerae SAD30 (LB); 384-well bacterial growth screen at 25 uM, OD600 relative to DMSO control

| Compound | % of control remaining [%] |
| --- | --- |
| Cc1cc(C)cc(-n2c(C)cc(C(=O)CCl)c2C)c1 [10-E04, 2-chloro-1-[1-(3,5-dimethylphenyl)-2,5-dimethyl-1H-pyrrol-3-yl]ethan-1-one] | 128.438 |
| N#CC(=Cc1cccc(Cl)c1Cl)C(=O)NCc1ccccc1 [8-L04, N-benzyl-2-cyano-3-(2,3-dichlorophenyl)prop-2-enamide] | -0.332 |
| O=C1C=CC(=O)N1c1cccc(O)c1 [10-O07, 1-(3-hydroxyphenyl)-2,5-dihydro-1H-pyrrole-2,5-dione] | 125.313 |
| CCS(=O)(=O)N1CCc2cc(C(=O)CCl)ccc21 [10-E18, 2-chloro-1-[1-(ethanesulfonyl)-2,3-dihydro-1H-indol-5-yl]ethan-1-one] | 0.3125 |
| NC(=O)c1ccc(NC(=O)CCl)cc1 [4-P04, 4-(2-chloroacetamido)benzamide] | 95.2835 |
| N#CC(=Cc1cnc2ccc(C#N)cn12)C(=O)Nc1ccc(F)cc1 [9-E20, 2-cyano-3-{6-cyanoimidazo[1,2-a]pyridin-3-yl}-N-(4-fluorophenyl)prop-2-enamide] | 103.67 |
| C=CC(=O)N1CCC(c2ncc(C(=O)O)o2)CC1 [2-G19, 2-[1-(prop-2-enoyl)piperidin-4-yl]-1,3-oxazole-5-carboxylic acid] | 116.275 |
| CC(Cl)C(=O)N1CCn2c(nn(CC(=O)N(C)C)c2=O)C1 (stereo not shown) [7-K17, 2-[7-(2-chloropropanoyl)-3-oxo-2H,3H,5H,6H,7H,8H-[1,2,4]triazolo[4,3-a]pyrazin-2-yl]-N,N-dimethylacetamide] | 89.4819 |
| COc1ccccc1NC(=O)C(C#N)=Cc1ccc(C)s1 [8-B15, 2-cyano-N-(2-methoxyphenyl)-3-(5-methylthiophen-2-yl)prop-2-enamide] | 118.838 |
| O=C(CCl)Cc1ccc(Cl)c(Cl)c1 [10-E15, 1-chloro-3-(3,4-dichlorophenyl)propan-2-one] | 111.25 |
| O=C1C=CC(=O)N1c1ccc(SC(F)F)cc1 [10-A18, 1-{4-[(difluoromethyl)sulfanyl]phenyl}-2,5-dihydro-1H-pyrrole-2,5-dione] | 29.6875 |
| CC(c1ccc(C(F)(F)F)cc1F)N(C)C(=O)CCl (stereo not shown) [7-P18, 2-chloro-N-{1-[2-fluoro-4-(trifluoromethyl)phenyl]ethyl}-N-methylacetamide] | 94.5055 |
| O=C(CCl)c1c(-c2ccccc2)[nH]c2ccccc12 [10-E05, 2-chloro-1-(2-phenyl-1H-indol-3-yl)ethan-1-one] | 159.063 |
| CC(Cl)C(=O)N1CCNC(=O)C1Cc1nc2ccccc2o1 (stereo not shown) [6-P03, 3-[(1,3-benzoxazol-2-yl)methyl]-4-(2-chloropropanoyl)piperazin-2-one] | 97.3171 |
| N#CC(=Cc1c(F)cccc1F)C(=O)NCCc1ccccc1 [8-D18, 2-cyano-3-(2,6-difluorophenyl)-N-(2-phenylethyl)prop-2-enamide] | 118.174 |
| CCC(c1cc(Cl)cc(Cl)c1)N(C)C(=O)CCl (stereo not shown) [7-L10, 2-chloro-N-[1-(3,5-dichlorophenyl)propyl]-N-methylacetamide] | 75.0392 |
| Cc1cc(C(=O)CCl)c(C)n1-c1ccc2c(c1)OCO2 [10-K14, 1-[1-(1,3-dioxaindan-5-yl)-2,5-dimethyl-1H-pyrrol-3-yl]-2-chloroethan-1-one] | 139.375 |
| CC(Cl)C(=O)N1CCN(C(C)c2cccc(C#N)c2)CC1 (stereo not shown) [7-P22, 3-{1-[4-(2-chloropropanoyl)piperazin-1-yl]ethyl}benzonitrile] | 115.542 |
| Cc1ccc(C2=NN(C(=O)CCl)C(c3cccs3)C2)cc1 (stereo not shown) [4-O22, 2-chloro-1-[3-(4-methylphenyl)-5-(thiophen-2-yl)-4,5-dihydro-1H-pyrazol-1-yl]ethan-1-one] | 88.0419 |
| Cc1cc(C(=O)CCl)c(C)n1-c1ccc(C(F)(F)F)cc1 [10-J14, 2-chloro-1-{2,5-dimethyl-1-[4-(trifluoromethyl)phenyl]-1H-pyrrol-3-yl}ethan-1-one] | 0 |
| C=CC(=O)N1C[C@H](NC(C)=O)[C@@H](c2ccnn2C)C1 (racemic) [2-M16, rac-N-[(3R,4S)-4-(1-methyl-1H-pyrazol-5-yl)-1-(prop-2-enoyl)pyrrolidin-3-yl]acetamide] | 90.5135 |
| COc1cc(NC(=O)CCl)cc(OC)c1 [4-G09, 2-chloro-N-(3,5-dimethoxyphenyl)acetamide] | 119.295 |
| Cc1cc(C(=O)CCl)c(C)n1CCc1ccc(Cl)cc1 [10-N16, 2-chloro-1-{1-[2-(4-chlorophenyl)ethyl]-2,5-dimethyl-1H-pyrrol-3-yl}ethan-1-one] | 5.9375 |

| Compound | % of control remaining [%] |
| --- | --- |
| COc1cccc(N2C(=O)C=CC2=O)c1 [10-K03, 1-(3-methoxyphenyl)-2,5-dihydro-1H-pyrrole-2,5-dione] | 124.375 |
| N#CC(=Cc1ccc(Cl)cc1)C(=O)Nc1ccncc1 [8-K20, 3-(4-chlorophenyl)-2-cyano-N-(pyridin-4-yl)prop-2-enamide] | 95.6017 |
| Cc1cc(C(=O)CCl)c(C)n1-c1ccccn1 [10-C16, 2-chloro-1-[2,5-dimethyl-1-(pyridin-2-yl)-1H-pyrrol-3-yl]ethan-1-one] | 117.5 |
| C=CC(=O)NCc1ccc(C(=O)N2CCC[C@@H]2C(N)=O)cc1 [3-L22, (2R)-1-{4-[(prop-2-enamido)methyl]benzoyl}pyrrolidine-2-carboxamide] | 98.2151 |
| Cc1cc(C)cc(-c2cc(NC(=O)CCl)n(-c3ccccc3)n2)c1 [4-K04, 2-chloro-N-[3-(3,5-dimethylphenyl)-1-phenyl-1H-pyrazol-5-yl]acetamide] | 80.4192 |
| C=CC(=O)N(C)Cc1cn(C)nc1C(C)C [3-F15, N-methyl-N-{[1-methyl-3-(propan-2-yl)-1H-pyrazol-4-yl]methyl}prop-2-enamide] | 119.808 |
| CC(c1ccc(C(F)(F)F)c(Cl)c1)N(C)C(=O)CCl (stereo not shown) [7-F14, 2-chloro-N-{1-[3-chloro-4-(trifluoromethyl)phenyl]ethyl}-N-methylacetamide] | 6.593 |
| CCOc1ccc(C(=O)CCl)cc1 [10-F12, 2-chloro-1-(4-ethoxyphenyl)ethan-1-one] | 0.3125 |
| CCOc1ccccc1NC(=O)C(C#N)=Cc1c(F)cccc1F [8-G21, 2-cyano-3-(2,6-difluorophenyl)-N-(2-ethoxyphenyl)prop-2-enamide] | 69.3776 |
| Cc1csc(-n2c(C)cc(C(=O)CCl)c2C)n1 [10-G05, 2-chloro-1-[2,5-dimethyl-1-(4-methyl-1,3-thiazol-2-yl)-1H-pyrrol-3-yl]ethan-1-one] | 121.563 |
| O=C1C=CC(=O)N1c1ccc(OC(F)(F)F)cc1 [10-J19, 1-[4-(trifluoromethoxy)phenyl]-2,5-dihydro-1H-pyrrole-2,5-dione] | 5.9375 |
| C=CC(=O)N1CCOCC2(COCCN2C)C1 (stereo not shown) [3-J14, 1-{1-methyl-4,8-dioxa-1,11-diazaspiro[5.6]dodecan-11-yl}prop-2-en-1-one] | 109.012 |
| O=C(CCl)Nc1c(Cl)cccc1C(F)(F)F [5-B04, 2-chloro-N-[2-chloro-6-(trifluoromethyl)phenyl]acetamide] | 82.3315 |
| CSc1ccc(C=C(C#N)C(=O)Nc2cccc(Cl)c2C)cc1 [8-N11, N-(3-chloro-2-methylphenyl)-2-cyano-3-[4-(methylsulfanyl)phenyl]prop-2-enamide] | 130.788 |
| N#CC(=Cc1cccc2ccccc12)C(=O)NCc1ccccc1 [8-O19, N-benzyl-2-cyano-3-(naphthalen-1-yl)prop-2-enamide] | 104.896 |
| N#Cc1c(NC(=O)CCl)oc(-c2ccco2)c1-c1ccco1 [5-D10, 2-chloro-N-[4'-cyano-2'-(furan-2-yl)-[2,3'-bifuran]-5'-yl]acetamide] | 66.6667 |
| O=C(O)c1csc(C(=O)CCl)c1 [10-E22, 5-(2-chloroacetyl)thiophene-3-carboxylic acid] | 88.4375 |
| CCCCNC(=O)C(C#N)=Cc1cccc(Cl)c1Cl [9-H11, N-butyl-2-cyano-3-(2,3-dichlorophenyl)prop-2-enamide] | 71.0112 |
| COc1ccc(-c2csc(NC(=O)CCl)n2)c(O)c1 [4-A11, 2-chloro-N-[4-(2-hydroxy-4-methoxyphenyl)-1,3-thiazol-2-yl]acetamide] | 1.1434 |
| N#Cc1ccc(C(=O)CCl)cc1 [10-F10, 4-(2-chloroacetyl)benzonitrile] | 52.5 |
| O=C(CCl)c1ccc(Cl)c(Cl)c1 [10-L16, 2-chloro-1-(3,4-dichlorophenyl)ethan-1-one] | 5 |
| Cc1cccc(CC(=O)CCl)c1 [10-I19, 1-chloro-3-(3-methylphenyl)propan-2-one] | 130.938 |
| N#CC(=Cc1cc(F)ccc1F)C(=O)Nc1cc(Cl)ccc1Cl [8-A12, 2-cyano-N-(2,5-dichlorophenyl)-3-(2,5-difluorophenyl)prop-2-enamide] | 131.12 |

From paper PMC11995724, “Antibiotic target discovery by integrated phenotypic and activity-based profiling of electrophilic fragments” (Cell chemical biology, 2025)
